Test results reported in the supplement of paper PMC6555819.

Tests used:
Test in all cases: PBM binding z-score (relative to random genomic background probes); higher = stronger binding; sequences stand for … in GC…GCGATTGACAGCGTAGAATGAAGG
[1] = tested on: FXR:RXRa (NR concentration 270 nM, RXRa partner concentration 90 nM)
Outline: (§1)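 Custom Agilent 4×180K protein-binding microarrays carried double-stranded probes, each with a 34-nt variable region. These regions held direct-repeat seeds, single-nucleotide variants, half-site ablations and random human genomic background sequences. Ligand-free nuclear receptor dimers were incubated on the arrays for 1 h, antibodies against each partner (one per run) detected binding, and scanned fluorescence was regression-normalized. Binding z-scores take the random background probes as reference.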

[2] = tested on: LXRa:RXRa (NR concentration 270 nM, RXRa partner concentration 90 nM)
Outline: as §1

[3] = tested on: LXRa homodimer (NR concentration 270 nM)
Outline: as §1

[4] = tested on: LXRb:RXRa (NR concentration 270 nM, RXRa partner concentration 90 nM)
Outline: as §1

[5] = tested on: LXRb homodimer (NR concentration 270 nM)
Outline: as §1

[6] = tested on: PPARa:RXRa (NR concentration 270 nM, RXRa partner concentration 90 nM)
Outline: as §1

[7] = tested on: PPARg:RXRa (NR concentration 180 nM, RXRa partner concentration 90 nM)
Outline: as §1

[8] = tested on: PPARg:RXRa 270nM:90nM, anti-RXR (NR concentration 270 nM, RXRa partner concentration 90 nM)
Outline: as §1

[9] = tested on: PPARg:RXRa 30nM:10nM, anti-RXR (NR concentration 30 nM, RXRa partner concentration 10 nM)
Outline: as §1

[10] = tested on: PPARg:RXRa 90nM:30nM, anti-RXR (NR concentration 90 nM, RXRa partner concentration 30 nM)
Outline: as §1

[11] = tested on: PPARg:RXRa DBDmut IVT, anti-RXR (DBD mutation: RXRa K156A/R161A, NR concentration 270 nM, RXRa partner concentration 90 nM)
Outline: as §1

[12] = tested on: PPARg:RXRa IVT, anti-PPARg (NR concentration 270 nM, RXRa partner concentration 90 nM)
Outline: as §1

[13] = tested on: PPARg DBDmut:RXRa IVT, anti-PPARg (DBD mutation: PPARg1 K132A/R137A, NR concentration 270 nM, RXRa partner concentration 90 nM)
Outline: as §1

[14] = tested on: PPARg DBDmut IVT, anti-PPARg (DBD mutation: PPARg1 K132A/R137A, NR concentration 270 nM)
Outline: as §1

[15] = tested on: PPARg homodimer (NR concentration 180 nM)
Outline: as §1

[16] = tested on: PXR:RXRa (NR concentration 270 nM, RXRa partner concentration 90 nM)
Outline: as §1

[17] = tested on: PXR homodimer (NR concentration 270 nM)
Outline: as §1

[18] = tested on: RARa:RXR (NR concentration 270 nM, RXRa partner concentration 90 nM)
Outline: as §1

[19] = tested on: RARa homodimer (NR concentration 270 nM)
Outline: as §1

[20] = tested on: RARb:RXRa (NR concentration 270 nM, RXRa partner concentration 90 nM)
Outline: as §1

Sequence | PBM binding z-score [1] | PBM binding z-score [2] | PBM binding z-score [3] | PBM binding z-score [4] | PBM binding z-score [5] | PBM binding z-score [6] | PBM binding z-score [7] | PBM binding z-score [8] | PBM binding z-score [9] | PBM binding z-score [10] | PBM binding z-score [11] | PBM binding z-score [12] | PBM binding z-score [13] | PBM binding z-score [14] | PBM binding z-score [15] | PBM binding z-score [16] | PBM binding z-score [17] | PBM binding z-score [18] | PBM binding z-score [19] | PBM binding z-score [20]
TCTTGTAGATCAGCAGGTTACGAAAGCTGGCCAA | 0.0711 | -0.119 | -0.159 | 0.185 | -0.369 | 0.613 | -0.304 | 1.48 | 2.34 | 1.87 | 1.6 | 0.645 | -0.743 | -0.301 | -0.303 | -0.0656 | -0.456 | 0.298 | -0.436 | 0.143
GCATATAGGTAATACAAGGTGAAAGTACGATTGT | 0.899 | 2.24 | 0.263 | 0.874 | -0.16 | 1.82 | 1.98 | 1.86 | 0.776 | 1.17 | 3.58 | 3.44 | 1.47 | 0.563 | 0.701 | 0.648 | 0.0601 | 1.84 | 0.78 | 0.387
TCTGCTAGGTCAACGATGGTCAGCTATTCTGCTA | 3.16 | 2.62 | -0.457 | 1.39 | -0.158 | 3.15 | 2.42 | 2.96 | 2 | 2.29 | 4.2 | 4.42 | 0.0784 | 0.733 | 0.972 | 1.41 | -1.08 | 2.24 | -0.753 | 4.11
TCTTGTAGAACAAAGGTTAAGAAAGCCGAAGCCT | 1.11 | 1.68 | -0.0357 | 1.97 | -0.155 | 4.32 | 7.84 | 7.99 | 7.71 | 8.74 | 2.26 | 3.87 | 0.00137 | 0.832 | 0.868 | 1.31 | -0.451 | 2.33 | 0.221 | 1.81
CCGAGTAGGTTAAGGGGCATTCAGGCAACGGTGA | 0.765 | 0.894 | -0.155 | 1.02 | -0.297 | 3.51 | 6.06 | 6.42 | 4.16 | 6.65 | 3.63 | 4.08 | -0.405 | -0.995 | 0.976 | 0.49 | 0.0402 | 1.39 | 0.293 | 1.51
CAAACTAGGTCACCGGAAGATCAAAGTCCGCATG | 4.71 | 3.6 | 0.641 | 2.62 | 0.598 | 5.66 | 9.41 | 7.49 | 5.48 | 7.48 | 8.57 | 9.02 | 7.41 | 5.5 | 6.16 | 2.27 | 0.35 | 3.33 | 1.83 | 4.28
CTTACTGGGCCATCAGGTCATTGATATCAACGTT | 1.85 | 1.35 | 1.05 | 1.68 | 0.217 | 3.84 | 4.85 | 5.22 | 2.74 | 4.87 | 6.66 | 6.83 | 2.49 | 2.61 | 1.66 | 1.94 | 0.966 | 2.45 | 0.185 | 2.26
